Sampled rows, rich in hits. Any-hit rate of the full collection: about 10%.
MCF10A rerep – inducers of DNA re-replication in MCF 10A breast cells; MCF 10A DNA re-replication, Hoechst nuclear intensity, 48 h; Potency, µM (top dose mostly 46.1 µM), most hits filed as activators; 2.9% of 350,000 active; note: nearly all actives have a fitted effect of over 50% in size
RORg inh – blocks mouse ROR gamma transcriptional activity; P51450; 5.4% of 310,000 active; Potency, µM (highest dose often 53.6 µM), hits mostly inhibitors; Drosophila S2 Gal4-RORgamma UAS-luciferase reporter, 20 h; note: nearly all actives have a fitted effect of over 60% in size
Target sequence (P51450 whole entry, looked up, the tested form may be a part): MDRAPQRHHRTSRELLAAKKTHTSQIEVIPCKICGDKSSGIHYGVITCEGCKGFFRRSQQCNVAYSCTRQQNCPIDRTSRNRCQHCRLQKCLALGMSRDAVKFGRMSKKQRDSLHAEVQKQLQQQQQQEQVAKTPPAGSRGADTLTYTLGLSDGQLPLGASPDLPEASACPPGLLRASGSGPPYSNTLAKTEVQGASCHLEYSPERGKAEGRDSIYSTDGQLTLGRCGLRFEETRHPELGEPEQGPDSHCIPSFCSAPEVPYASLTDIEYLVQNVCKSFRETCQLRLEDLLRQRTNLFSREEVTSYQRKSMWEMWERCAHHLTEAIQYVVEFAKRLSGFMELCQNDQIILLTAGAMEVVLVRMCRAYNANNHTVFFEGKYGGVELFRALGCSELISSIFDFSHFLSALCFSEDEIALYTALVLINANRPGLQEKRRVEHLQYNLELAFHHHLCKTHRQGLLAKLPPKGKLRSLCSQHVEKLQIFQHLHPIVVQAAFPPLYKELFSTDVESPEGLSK
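ROR gamma transcriptional activity was tracked as Gal4-UAS luciferase output in stably transfected Drosophila Schneider cells, with compound added 1 hr before 700 uM copper sulfate induction and a 20 hr ambient-temperature incubation.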
KB-V1 cytotox – KB-V1 MDR subline cytotoxicity; Potency, µM (series often up to 46.1 µM), actives largely listed as cytotoxic; 3.4% of 400,000 active; KB-V1 MDR cells viability, CellTiter-Glo, 72 h; note: nearly all actives have a fitted effect of over 60% in size
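Cytotoxicity toward P-gp-expressing KB-V1 cells was determined as loss of CellTiter-Glo luminescence after 72 h at 37 degrees C. Compounds were tested in quantitative HTS format across a concentration range, with curves fitted to normalized data.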
SW480 rereplic – induces DNA re-replication in SW480 colon adenocarcinoma cells; 1.8% of 340,000 active; Potency, µM (titrated, usually from 46.1 µM), hits mostly activators; SW480 DNA re-replication, Hoechst DNA content imaging, 48 h; AID 624297; note: nearly all actives have a fitted effect of over 55% in size
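Image-based DNA-content assay: after two days of treatment, nuclei were labelled with the DNA dye Hoechst and imaged, and hits were compounds raising the count of nuclei showing high fluorescence intensity.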
VP16 counter – counter-screen for ROR gamma inhibitors: Gal4-VP16 reporter | AID 2546 | 3.5% of 310,000 active | Potency, µM (doses to about 53.6 µM), hits mostly inhibitors | Drosophila S2 Gal4-VP16 UAS-luciferase, luminescence, 20 h;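 note: Gal4-VP16 expression switched on by copper sulfate through the metallothionein promoter; nearly all actives have a fitted effect of over 50% in size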
KB-3-1 tox – kills parental KB-3-1 adenocarcinoma cells. 1.4% of 400,000 active. Potency, µM (highest dose often 46.1 µM), usual class: cytotoxic. AID 1347075. KB-3-1 viability, CellTiter-Glo ATP luminescence, 72 h; note: nearly all actives have a fitted effect of over 60% in size
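Using CellTiter-Glo luminescence, growth of non-resistant KB-3-1 adenocarcinoma cells is assessed 72 h after pin-tool compound addition at 37 °C. Normalized responses across the concentration series yield fitted curves.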
A number is an active result; . = inactive; ? = inconclusive; / = not tested or not shown; [ ] = dose if it differs, or a comment. Calls come from the whole dose curve; as a rule, active = well fitted curve in the direction sought with a large enough effect; inconclusive = small, poorly fitted or top-dose-only effect, or another doubt; inactive = no such curve, though single readings can be large; an effect the other way counts as inactive or inconclusive.

SMILES	MCF10A rerep	RORg inh	KB-V1 cytotox	SW480 rereplic	VP16 counter	KB-3-1 tox
COc1ccc(Cl)cc1Cn1c(C)c(C(=O)NCc2ccc(F)cc2)sc1=O	/	/	15µM	/	/	?
COc1ccccc1N1CCN(C(=O)c2ccc(Cl)c(S(=O)(=O)NCc3ccco3)c2)CC1	?	.	12.6µM	?	.	7.08µM
Clc1nc2ccccc2cc1/C=N/Nc1nc2ccccc2[nH]1	.	.[10 µM]	.	.	.	.
Cc1cccc(-c2nc3scc(CCNC(=O)c4ccccc4Cl)n3n2)c1	/	/	.	/	/	.
COc1cccc(CN2CCCN(Cc3ccc(F)cc3)S2(=O)=O)c1	/	/	.	/	/	.
CC(=O)c1c(N2CCN(C)CC2)nc(=S)n(Cc2ccccc2)c1C	.	.	.	?	.	.
CCC/C=C/C(C)O (centres undefined)	/	.	/	/	.	/
O=c1cc(-c2ccco2)oc2c1ccc1ccccc12	.	.	.	.	.	.
COc1ccc(COc2cc(-c3cccc(OC)c3)nc3ccc(NC(=O)c4ccccc4)cc23)cc1	4.61µM	.	.	16.4µM	.	16.4µM
Cc1cc(C)nc(SCC(=O)NN)n1	.	8.9µM	.	.	.	.
O=c1[nH]c2ccc(Cl)cc2c(-c2ccccc2)c1N1CCOCC1	?	.	.	?	.	.
Cc1noc(C)c1COC(=O)c1csc2c1CCC(C)C2 (centres undefined)	?	/	20.6µM	.	/	.
CC[C@H](C)[C@H](NC(=O)[C@H](Cc1ccc(O)cc1)NC(=O)[C@@H](NC(=O)[C@H](CCCN=C(N)N)NC(=O)[C@@H](N)CC(=O)O)C(C)C)C(=O)N[C@@H](Cc1cnc[nH]1)C(=O)N1CCC[C@H]1C(=O)N[C@@H](Cc1ccccc1)C(=O)N[C@@H](Cc1cnc[nH]1)C(=O)N[C@@H](CC(C)C)C(=O)O	/	.	/	/	.	/
NN=C1c2cc(S(=O)(=O)NCCO)ccc2-c2ccc(S(=O)(=O)NCCO)cc21	/	/	.	/	/	?
CC(C)(C)N1CC(c2nc3ccccc3n2CCOc2ccccc2)CC1=O (centres undefined)	.	.	.	.	.	.
COc1cc2c(cc1OC)CN(C(=O)CCNC(=O)c1ccc(Br)cc1)CC2	.	/	.	.	/	.
Cc1cc(C)c(C(=O)COC(=O)c2cc([N+](=O)[O-])ccc2N2CCOCC2)cc1C	.	/	18µM	.	/	.
CCOC(=O)C1=CCN(S(=O)(=O)c2ccccc2F)C1c1cccc(Cl)c1 (centres undefined)	/	/	.	/	/	.
CCCn1c(N)c(C(=S)NC(=O)C2CC2)c(=O)n(C)c1=O	.	3.55µM	.	.	3.98µM	.
COc1ccc(-n2c(SC)nc3sc4c(c3c2=O)CCN(C)C4)cc1	?	.	.	.	.	.
CCOc1ccc(CCNC(=O)c2cccc(-n3c(C)nc4cccnc43)c2)cc1	/	/	?	/	/	.
CC(=O)NC(=C(Cl)Cl)S(=O)(=O)c1ccccc1	13µM	12.6µM	?	11.6µM	?	?
CCOC(=O)N1CCN(c2ccc(C(=O)c3cccc(F)c3)cc2)CC1	.	?	?	.	.	.
CCN(CC(=O)Nc1c(F)cccc1F)C(=O)CN(C)S(=O)(=O)c1ccc(F)cc1	.	/	20.6µM	.	/	.
CCn1cc(C(=O)NCCCN(C)c2ccccc2)c(=O)c2cc(S(=O)(=O)N(C)C)ccc21	.	.	.	.	.	.
SMILES	MCF10A rerep	RORg inh	KB-V1 cytotox	SW480 rereplic	VP16 counter	KB-3-1 tox
CCCCC1CCC(c2nc(-c3ccccn3)no2)CC1 (centres undefined)	?	?	.	.	13µM	.
O=C(CN1CCN(c2cccc(C(F)(F)F)c2)CC1)N(C1CCCC1)C1CCS(=O)(=O)C1 (centres undefined)	.	/	21µM	.	/	.
COc1ccc(OC)c(N/C(C)=C/C(=O)c2ccccc2)c1	.	.	?	.	.	.
CCc1ccc2occ(CC(=O)Nc3c(C(=O)c4ccc(F)cc4)oc4ccccc34)c2c1	/	/	.	/	/	.
COc1ccc(S(=O)(=O)Nc2ccccc2N2CCOCC2)cc1OC	.	/	23.1µM	.	/	.
CC[C@H](C)[C@H](NC(=O)[C@@H](NC(=O)[C@@H](CC(=O)NO)Cc1ccccc1)[C@@H](C)CC)C(=O)O	/	.	/	/	.	/
Nc1nc(SCC(=O)Nc2ncc(Cl)cc2Cl)n[nH]1	.	/	.	.	/	.
COc1ccc(Nc2ncc3c(n2)CCN(Cc2cccc(F)c2F)C3)c(OC)c1	/	/	.	/	/	?
CN(C)c1ccc(/C=C/c2cccc[n+]2[O-])cc1	.	.	.	?	.	.
O=Cc1ccc(B(O)O)cc1	/	.	.	/	.	?
O=C1C=C(c2ccc3ncccc3c2)C[C@@H](c2ccc(Cl)cc2)C1	23µM	/	?	.	/	?
CCN(CC)S(=O)(=O)c1ccc(Oc2ccccc2)c(N)c1	.	.	.	.	.	.
Cc1nc2ccc(S(=O)(=O)N(CC(=O)Nc3ccc(F)cc3F)Cc3ccccc3)cc2s1	/	/	.	/	/	.
COc1ccc(C(C)=O)cc1CSCCC(=O)O	.	.	?	.	.	.
Cc1ccc(NC(=O)c2cccc(OCc3c(C)noc3C)c2)cc1S(=O)(=O)Nc1ccccc1Cl	?	.	7.31µM	?	.	.
S=C(N/N=C/c1ccco1)NC1CC2CCC1C2 (centres undefined)	.	0.56µM	.	.	2.2µM	.
COCCCNC(=O)c1c(N)n(/N=C/c2cccnc2)c2nc3ccccc3nc12	?	.	.	?	.	.
O=C(O)Cn1nnc(-c2ccc(OCc3cccc(C(F)(F)F)c3)cc2)n1	/	/	.	/	/	.
CC(OC(=O)/C=C/c1ccco1)C(=O)Nc1cccc([N+](=O)[O-])c1 (centres undefined)	.	.	18µM	?	.	?
CN1CCN(S(=O)(=O)c2ccc([N+](=O)[O-])cc2)CC1	.	.	.	?	.	.
COc1ccc(-c2nc(NC(=O)C3CCN(c4nc5ccccc5o4)CC3)sc2C)cc1	.	.	.	?	?	26µM
CC(C)NC(=O)C1CCN(C(=O)c2cc3sccc3n2Cc2ccc(F)cc2)CC1	.	?	6.5µM	.	?	18µM
Clc1ccc2nc(-c3ccc(Cl)nc3)[nH]c2c1	?	.	?	13µM	.	.
COc1ccccc1N(CC(O)COc1ccc(C)cc1)S(=O)(=O)c1ccccc1 (centres undefined)	?	?	?	.	.	.
CCOc1ccc2c(c1)C(C)=CC(C)(C)N2S(=O)(=O)c1ccc(F)cc1	?	.[1.91 µM]	?	?	.	7.3µM
SMILES	MCF10A rerep	RORg inh	KB-V1 cytotox	SW480 rereplic	VP16 counter	KB-3-1 tox
CC(C)C(=O)N1CCN(c2ccccc2NC(=S)NC(=O)c2cccs2)CC1	.	14µM	.	?	?	.
S=C(NCCc1ccccc1)N/N=C/C1CCCCC1	/	1.41µM	/	/	5.62µM	/
CC1=C(C(=O)N(C(C)C)C(C)C)CC(CC(=O)NCc2cccc3ccccc23)C(=O)N1CCC1=CCCCC1 (centres undefined)	/	/	?	/	/	.
Cc1ccsc1/C=N/NC(=O)c1ccc(Cn2cc(Br)cn2)o1	.	12.6µM	.	.	?	.
COc1cccc(CNC(=O)C2CCN(Cc3cc4ccccc4n3Cc3ccc(C)cc3)CC2)c1	/	/	.	/	/	.
Cc1cc2oc(=O)cc(Cn3ncc(Cl)c(Cl)c3=O)c2cc1Cl	7.31µM	.	?	2.59µM	?	13µM
CC(NC(=O)NNC(N)=S)(C(F)(F)F)C(F)(F)F	.	?	.	.	20µM	.

Bioassay records (PubChem BioAssay)
